Test results taken from PubChem BioAssay.
The source made the active and inactive calls.

Key:
Albumin (Bos taurus) = Albumin (Bos taurus) (UniProt P02769); experiment: compounds binding labelled BSA control protein – biochemical, small-molecule microarray, Alexa647 label, 635/667 nm fluorescence, artefact control for SMM control protein annotation, profiling panel (AID 1118); details: BSA-A647 binding, fluorescence 635 nm, higher = more signal;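 note: score merges 667 nm emission intensity and signal-to-noise per printed compound spot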
Albumin (Bos taurus), sequence (P02769 whole entry, looked up): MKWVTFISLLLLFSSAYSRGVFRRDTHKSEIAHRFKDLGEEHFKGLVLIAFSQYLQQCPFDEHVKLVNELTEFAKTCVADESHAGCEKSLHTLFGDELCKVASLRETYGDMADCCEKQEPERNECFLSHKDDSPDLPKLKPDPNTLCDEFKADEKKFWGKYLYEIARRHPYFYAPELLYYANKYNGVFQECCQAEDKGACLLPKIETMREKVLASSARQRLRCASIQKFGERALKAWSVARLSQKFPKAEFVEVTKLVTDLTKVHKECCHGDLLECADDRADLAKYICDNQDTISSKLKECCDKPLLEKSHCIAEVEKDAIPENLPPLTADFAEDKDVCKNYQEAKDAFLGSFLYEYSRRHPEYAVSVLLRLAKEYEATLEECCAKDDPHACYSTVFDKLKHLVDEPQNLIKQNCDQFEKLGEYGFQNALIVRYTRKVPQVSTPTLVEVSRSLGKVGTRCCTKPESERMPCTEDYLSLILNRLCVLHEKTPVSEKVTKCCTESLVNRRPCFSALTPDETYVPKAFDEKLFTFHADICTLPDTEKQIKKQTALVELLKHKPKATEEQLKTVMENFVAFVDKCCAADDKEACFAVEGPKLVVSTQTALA

[1] = probe aXIP binding to arrayed compounds – biochemical, NeuroSMM set, 635/667 nm fluorescence, primary screen (AID 1119); details: small-molecule microarray, higher = more signal, called active from +8 up or from −8 down;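 note: probe is the protein aXip251-270 applied at 1 µg/mL to compound-printed slides; binding of probe to printed compounds measured as 667 nm fluorescence plus signal to noise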
[2] = probe aNOTCH3 binding on compound microarray – biochemical, small-molecule microarray, 635/667 nm fluorescence, primary screen (AID 1120); details: higher = more signal;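 note: probe is a biotin-tagged antibody raised against NOTCH3 rather than NOTCH3 protein; score merges spot fluorescence near 667 nm with spot signal to noise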
[3] = probe aNOTCH2 binding on compound microarray – biochemical, small-molecule microarray, 635/667 nm fluorescence, primary screen (AID 1121); details: higher = more signal;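 note: score merges feature fluorescence read at 667 nm with its signal to noise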
[4] = biological target: Carbonic anhydrase 2 (Homo sapiens) (UniProt P00918); experiment: compounds binding carbonic anhydrase 2 – biochemical, small-molecule microarray, Alexa647-labelled CAII, profiling panel (AID 1122); details: CAII-A647 binding fluorescence, higher = more signal
[5] = COS7 lysate on small-molecule microarray, probe aHis, 635 nm (AID 1123); details: COS7 cell lysate, fluorescence, higher = more signal;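 note: z-score combines 667nm fluorescence intensity with signal-to-noise per printed compound spot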
[6] = probe aLAP1 signal on lysate-treated microarray – cell lysate, small-molecule microarray, COS7 lysate, primary screen (AID 1124); details: probe aLAP1, fluorescence, higher = more signal;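 note: lysate comes from COS7 cells expressing LAP1 and is applied at 0.3 µg/mL; score merges spot fluorescence near 667 nm with signal-to-noise over triplicate slides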
Sam68 (KHDRBS1) = experiment: compounds binding KHDRBS1 protein – biochemical, small-molecule microarray, 635 nm fluorescence, primary screen (AID 1125); details: higher = more signal;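 note: score merges 667 nm channel intensity with signal to noise over triplicate slides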
[7] = system: Chordin-like protein 2 (CHRDL2); experiment: compounds binding chordin-like 2 – biochemical, small-molecule microarray, 635 nm fluorescence, primary screen (AID 1126); details: fluorescence 635 nm, higher = more signal;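 note: printed compound slides probed with Chrdl2 protein at 4 µg/mL for 1 h at 4 C; score merges 667 nm emission intensity with signal to noise over three replicate slides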
[8] = biological target: Concanavalin-A (Canavalia ensiformis) (UniProt P02866); experiment: compounds binding concanavalin A lectin – biochemical, small-molecule microarray, Alexa647 label, 635 nm, artefact control for SMM control protein annotation, primary screen (AID 1127); details: ConA-A647 binding fluorescence, higher = more signal;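 note: z combines 667 nm emission intensity with signal-to-noise across three replicate slides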
Concanavalin-A (Canavalia ensiformis), sequence (P02866 whole entry, looked up): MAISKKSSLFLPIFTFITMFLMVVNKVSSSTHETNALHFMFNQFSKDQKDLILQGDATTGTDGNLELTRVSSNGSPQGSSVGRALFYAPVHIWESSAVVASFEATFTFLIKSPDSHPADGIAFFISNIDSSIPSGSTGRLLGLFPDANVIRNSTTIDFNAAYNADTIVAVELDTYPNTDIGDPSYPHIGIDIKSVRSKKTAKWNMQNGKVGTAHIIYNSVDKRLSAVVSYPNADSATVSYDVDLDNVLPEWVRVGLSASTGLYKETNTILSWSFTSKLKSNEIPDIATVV

Structure (SMILES) | composite z-score (Albumin (Bos taurus)) | composite Z-score [1] | composite z-score [2] | composite z-score [3] | composite z-score [4] | composite z-score [5] | composite z-score [6] | composite z-score (Sam68 (KHDRBS1)) | composite z-score [7] | composite z-score [8]
CC(=O)NCCCC[C@@H]1NC(=O)[C@@H]2C[C@H](C(=O)NCCCCCCN(C)C)[C@H](c3ccc(O)cc3)N2C1=O | -0.853 | 0.67 (inactive) | -0.0396 | 0.112 | 0.57 | 1.92 | -0.234 | 1.32 | 1.44 | 1.21
CCCNC(=O)[C@@H]1c2ccccc2C(=O)N(C2CCCCC2)[C@H]1c1ccc(CO)cc1 | 0.334 | 0.474 (inactive) | 0.103 | -0.106 | 0.293 | 2.72 | 0.711 | 1.29 | 0.179 | 1.03
CC[C@H]1C2=C3C(CC[C@H]4C(OC)OC[C@](C)([C@@H]34)N(C(=O)OC(C)(C)C)C2)C(CO)C1CO (stereo not given in full) | 1.05 | 0.067 (inactive) | 0.619 | 0.437 | 0.486 | 3.15 | 0.903 | 1.29 | -0.656 | 1.16
CCC(=O)[C@]12O[C@@]3([C@@H]4C(=O)OCC[C@@H]41)N(CC)C(C)=C(C(=O)OC)[C@@H](c1ccccc1)N3C2=O | -0.499 | -0.302 (inactive) | -0.122 | -0.157 | 0.828 | -0.68 | 0.448 | -0.516 | 0.841 | -0.0306
CC(C)CNC(=O)[C@@]1(C)c2ccccc2C(=O)N(Cc2ccc(OC(F)(F)F)cc2)[C@H]1c1ccc(CO)cc1 | -0.2 | 0.416 (inactive) | -0.241 | -0.0094 | 0.706 | 1.17 | 0.559 | -0.718 | -1.3 | -1.74
CC(=O)Nc1ccc([C@H]2[C@H](C)CC[C@H]3C(=O)N4[C@@H](CC[C@@H](C)[C@@H]4c4ccc(NC(C)=O)cc4)C(=O)N32)cc1 | 0.626 | -0.222 (inactive) | -0.0699 | -0.195 | 0.634 | 1.24 | 0.264 | 1.31 | 0.378 | 1.12
CCc1cccc(NC(=O)O[C@H]2[C@H](OC(=O)Nc3ccccc3)[C@@H](OC(=O)Nc3ccccc3)[C@@H](OC)O[C@@H]2CO)c1 | 0.819 | -0.477 (inactive) | 0.163 | -0.0527 | 0.806 | 2.69 | 0.421 | 1.29 | -0.061 | 1.14
COCCOC(=O)N1C(=O)[C@@]2(c3cc(C#CC4=CCCCC4)ccc31)[C@H](c1ccc(O)cc1)N1[C@H](c3ccccc3)[C@H](c3ccccc3)OC(=O)[C@H]1[C@@H]2C(=O)N1CCCCCCC1 | -0.645 | 1.69 (inactive) | 0.112 | -0.122 | 0.425 | 0.129 | 0.135 | 1.29 | 0.729 | 1.12
O=C(CS)NCCCCCNC(=O)[C@H]1C[C@H]2C(=O)N3CCC[C@H]3C(=O)N2[C@H]1c1ccc(O)cc1 | -1.54 | -0.17 (inactive) | -0.229 | -0.0304 | 0.729 | 0.0961 | 1.23 | -0.305 | 0.641 | -0.736
O=C1C2C=CC(C(O)c3ccccc3)N(n3cnnc3)C2C(=O)N1Cc1ccccc1 (stereo not given) | 0.878 | 0.0912 (inactive) | 0.0562 | -0.0136 | 0.565 | 0.775 | -0.333 | -0.493 | 0.0921 | 0.161
COCCCNC(=O)[C@@H]1c2ccccc2C(=O)N(CC23CC4CC(CC(C4)C2)C3)[C@H]1c1ccc(CO)cc1 | -0.507 | 0.309 (inactive) | 0.28 | -0.0232 | 0.449 | 1.34 | 0.334 | 1.27 | -0.0949 | -0.171
C=CCC(OC(C)=O)[C@@H]1[C@@H](N(Cc2cc3ccccc3o2)C(=O)Cc2ccc(F)cc2)c2cc(OCCCO)ccc2N1C(=O)c1ccc(-c2ccccc2)cc1 (stereo not given in full) | -0.182 | -0.765 (inactive) | -0.0881 | 0.0017 | -0.309 | 0.125 | -0.546 | -0.533 | -0.26 | -0.764
Cc1ccc(N2C(=O)c3ccccc3[C@](C)(C(=O)NCC(C)C)[C@@H]2c2ccc(CO)cc2)nc1 | -1.09 | 0.917 (inactive) | -0.278 | -0.126 | 0.265 | 0.437 | -0.115 | -0.68 | -0.233 | -1.92
CO[C@H]1COC(=O)[C@H](C)NC(=O)CC=C[C@@H](C)[C@H](NS(=O)(=O)c2ccc(C)cc2)COC(=O)CC=C[C@@H]1C | -0.524 | 0.0426 (inactive) | -0.152 | -0.146 | 0.651 | -0.616 | -0.177 | -1.03 | 1.41 | -0.206
C=CC[C@]1(C(=O)N2CCCCC2)N=C(c2ccc(OCCCO)cc2)O[C@H]1c1ccccc1N=[N+]=[N-] | 0.947 | 0.103 (inactive) | 0.486 | 0.284 | 0.789 | 2.81 | 0.941 | 1.3 | -0.154 | 1.13
C#CCNC(/C=C/c1ccccc1)CO (stereo not given) | -0.086 | 0.234 (inactive) | -0.104 | -0.115 | -0.152 | 0.14 | -0.0995 | 0.134 | 0.3 | 0.262
Cc1ccc(S(=O)(=O)N2[C@@H](c3ccccc3)C(C(=O)O)=CC[C@H]2c2ccccc2)cc1 | 0.508 | 1.47 (inactive) | -0.0647 | -0.0771 | 0.837 | 2.33 | 0.498 | 0.702 | -0.439 | 0.0991

Structure (SMILES) | composite z-score (Albumin (Bos taurus)) | composite Z-score [1] | composite z-score [2] | composite z-score [3] | composite z-score [4] | composite z-score [5] | composite z-score [6] | composite z-score (Sam68 (KHDRBS1)) | composite z-score [7] | composite z-score [8]
C=CCN1C(=O)[C@]2(O[C@H](CCn3cc(CCO)nn3)[C@@H]([Si](C)(C)c3ccc(OC)cc3)[C@@H]2C)c2cc(NC(=O)c3ccc(OC)cc3)ccc21 | 0.0645 | -0.624 (inactive) | 0.141 | -0.044 | 0.131 | 0.514 | -0.0812 | 1.3 | 0.782 | 1.08
C=C(CCCC)/C(=C/C[C@@H](OC(=O)c1ccncc1)c1cccc(OCCO)c1)c1cc(C(=O)OC)ccc1OC | 0.6 | -0.259 (inactive) | 0.0893 | -0.0974 | 0.57 | 2.84 | 1.05 | 1.19 | 0.287 | 1.11
C[C@H]1C2[C@H](Cc3ccccc3)NC(=O)[C@]23C(=O)N[C@H](Cc2ccccc2)C(=O)N[C@@H](Cc2ccccc2)C(=O)NC/C=C\C/C=C/C3[C@@H]2O[C@]12C (stereo not given in full) | 0.992 | 0.448 (inactive) | 0.36 | -0.0942 | 0.742 | 0.0046 | 0.0901 | -0.221 | 0.371 | -1.08
Cc1ccc(S[C@]2(C(=O)NC(C)C)CC(=O)N(Cc3cc(C(F)(F)F)cc(C(F)(F)F)c3)[C@@H]2c2ccc(CO)cc2I)cc1 | -1.25 | 0.0296 (inactive) | -0.313 | -0.14 | 0.788 | 1.31 | 0.917 | -0.733 | -1.21 | -0.442
NC(=O)NCC#Cc1ccc2c(c1)[C@]1(C(=O)N2)[C@H](C(=O)N2CCCCCCC2)[C@H]2C(=O)O[C@H](c3ccccc3)[C@H](c3ccccc3)N2[C@@H]1c1ccccc1OCCO | 0.408 | 4.79 (inactive) | 1.43 | 0.985 | 0.953 | 4.03 | 1.26 | 1.31 | 1.56 | 1.11
CC(C)NC(=O)[C@@]1(Cc2ccccc2I)c2ccccc2C(=O)N(C2CCCCC2)[C@H]1c1ccc(CO)cc1 | 0.965 | 0.256 (inactive) | 0.233 | 0.076 | 0.312 | 2.55 | 0.429 | 1.31 | 0.127 | 1.1
CCCCO[C@H]1C[C@H]2C(Br)=C[C@@]1(CO)C(=O)[C@]21CO1 | -1.23 | -0.442 (inactive) | -0.0647 | -0.201 | -0.548 | 0.124 | -0.139 | 0.362 | 0.569 | 0.153
O=C1O[C@@H](c2ccccc2)[C@@H](c2ccccc2)N2[C@@H](c3ccc(O)cc3)[C@]3(C(=O)Nc4ccc(C#CC5(O)CCCCCC5)cc43)[C@@H](C(=O)Nc3nc4ccccc4s3)[C@H]12 | 0.839 | 0.751 (inactive) | 0.173 | 0.0943 | 0.0181 | 1.95 | 0.807 | 1.35 | 0.896 | 1.08
CCOC(=O)C[C@H]1[C@H](OC(=O)c2ccccc2-c2ccccc2)[C@@H](NC(=O)C2CCCCC2)c2cc(OCCCO)ccc2N1C(=O)c1ccccc1 | 0.576 | 0.909 (inactive) | -0.0647 | -0.0784 | 0.393 | 0.68 | -0.175 | 0.692 | 0.173 | 0.404
CCOC(=O)C[C@H]1[C@H](OC(=O)c2ccccc2-c2ccccc2)[C@@H](NC(=O)c2ccc(-c3ccccc3)cc2)c2cc(OCCCO)ccc2N1C(=O)Cc1ccc(OC)cc1 | 0.0867 | 0.0368 (inactive) | 0.0193 | -0.0759 | -0.0176 | 0.416 | -0.0563 | 0.406 | 0.335 | 0.398
CCOC(=O)C[C@H]1[C@H](OC(=O)c2cc3ccccc3oc2=O)[C@@H](NC(=O)c2ccc3ccccc3c2)c2cc(OCCCO)ccc2N1C(=O)c1ccc2ccccc2n1 | 0.668 | 0.575 (inactive) | 0.0842 | -0.122 | 0.426 | 0.193 | 0.155 | 0.325 | 0.731 | 0.536
CC(C)[Si](OCCCNS(=O)(=O)c1ccc(Br)cc1)(C(C)C)C(C)C | 0.406 | -0.495 (inactive) | 0.107 | -0.0877 | 0.0774 | 0.468 | 0.194 | 1.33 | 0.29 | 1.08
COCCOC(=O)N1C(=O)[C@@]2(c3cc(C#CCCO)ccc31)[C@H](c1ccc(OCCO)cc1)N1[C@H](c3ccccc3)[C@H](c3ccccc3)OC(=O)[C@H]1[C@@H]2C(=O)NC[C@H](O)c1ccccc1 | -0.525 | 0.463 (inactive) | 0.272 | -0.146 | 0.484 | 1.78 | 0.54 | 1.29 | 0.716 | 1.05
Cc1ccc(S[C@]2(C(=O)NCCN3CCOCC3)CC(=O)N(C3Cc4ccccc4C3)[C@@H]2c2ccc(CO)cc2I)cc1 | 0.545 | 2.61 (inactive) | -0.0903 | 0.116 | 0.576 | 1.42 | 0.39 | 0.458 | -2.56 | -0.587
COC(=O)[C@@]1(Cc2ccc(OC)cc2)[C@H]2c3cc(C(=O)N(C)C)n(Cc4ccc(C)c(F)c4F)c3C[C@H]2CN1C(=O)c1ccccc1 | 0.856 | 0.0888 (inactive) | 0.0159 | -0.108 | 0.535 | 1.41 | 0.0293 | 0.138 | -1.22 | 0.782
O=C1O[C@@H](c2ccccc2)[C@@H](c2ccccc2)N2[C@@H](c3ccc(O)cc3)[C@]3(C(=O)Nc4ccccc43)[C@@H](C(=O)N3CCN(c4ncccn4)CC3)[C@H]12 | 0.689 | 5.4 (inactive) | -0.122 | -0.154 | 0.686 | 0.456 | 0.613 | 0.528 | -0.571 | 0.474
